Laboratory results published in the supplement of paper PMC10849652.
The full data set covers some 8,800 targets. This sample favours those with a hit. About 0.5% of all pairs of compound and target were hits.

Compound: CC[C@@H]1C(=O)N(C)c2cnc(Nc3ccc(C(=O)N[C@H]4CC[C@H](N5CCN(CC6CC6)CC5)CC4)cc3OC)nc2N1C(C)C [volasertib]
Test: log2 fold change, soluble protein after heating vs DMSO (PISA); higher = thermal stabilisation; K562 lysate, 10 uM; active = over 0.2 and 3.5 SD of the protein, either way, in both replicates (recomputed)
In short: (§1)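 K562 pellets were dounce-homogenised in PBS pH 7.4 with 1 mM MgCl2, and the crude extract at 1 mg/mL protein was treated with 10 μM compound for 30 min. Aliquots were heated for 3 min across 48°C-58°C, pooled, and brought to 0.5% NP-40 at 4°C; soluble protein was the supernatant after 21,000xg for 90 min. Soluble protein was quantified by TMTpro 16plex LC-MS/MS with channel sums equalised, and reported as log2 fold change in thermal stability against DMSO controls, with values from duplicates.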

Chain of UniProt Q99755 (Q99755 whole entry, looked up): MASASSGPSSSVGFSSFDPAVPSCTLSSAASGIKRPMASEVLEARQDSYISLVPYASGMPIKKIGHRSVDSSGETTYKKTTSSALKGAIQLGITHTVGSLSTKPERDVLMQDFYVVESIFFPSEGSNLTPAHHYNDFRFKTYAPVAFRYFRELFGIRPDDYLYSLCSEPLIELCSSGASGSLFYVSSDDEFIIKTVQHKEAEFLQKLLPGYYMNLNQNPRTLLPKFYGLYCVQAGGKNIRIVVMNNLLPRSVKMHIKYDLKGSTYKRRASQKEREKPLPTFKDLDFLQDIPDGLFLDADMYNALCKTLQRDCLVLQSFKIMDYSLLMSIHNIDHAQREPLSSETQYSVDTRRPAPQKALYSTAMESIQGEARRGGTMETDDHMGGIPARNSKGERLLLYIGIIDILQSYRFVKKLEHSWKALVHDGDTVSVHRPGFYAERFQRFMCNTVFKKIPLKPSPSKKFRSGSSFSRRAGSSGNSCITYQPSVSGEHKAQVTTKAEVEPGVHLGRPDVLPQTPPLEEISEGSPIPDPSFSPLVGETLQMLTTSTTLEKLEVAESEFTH
Chain of UniProt Q16378 (Q16378 whole entry, looked up): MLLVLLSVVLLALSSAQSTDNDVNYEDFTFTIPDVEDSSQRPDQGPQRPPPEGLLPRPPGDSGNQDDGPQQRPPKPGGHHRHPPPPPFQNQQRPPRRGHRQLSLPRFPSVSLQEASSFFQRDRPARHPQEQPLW
Chain of UniProt A8CG34 (A8CG34 whole entry, looked up): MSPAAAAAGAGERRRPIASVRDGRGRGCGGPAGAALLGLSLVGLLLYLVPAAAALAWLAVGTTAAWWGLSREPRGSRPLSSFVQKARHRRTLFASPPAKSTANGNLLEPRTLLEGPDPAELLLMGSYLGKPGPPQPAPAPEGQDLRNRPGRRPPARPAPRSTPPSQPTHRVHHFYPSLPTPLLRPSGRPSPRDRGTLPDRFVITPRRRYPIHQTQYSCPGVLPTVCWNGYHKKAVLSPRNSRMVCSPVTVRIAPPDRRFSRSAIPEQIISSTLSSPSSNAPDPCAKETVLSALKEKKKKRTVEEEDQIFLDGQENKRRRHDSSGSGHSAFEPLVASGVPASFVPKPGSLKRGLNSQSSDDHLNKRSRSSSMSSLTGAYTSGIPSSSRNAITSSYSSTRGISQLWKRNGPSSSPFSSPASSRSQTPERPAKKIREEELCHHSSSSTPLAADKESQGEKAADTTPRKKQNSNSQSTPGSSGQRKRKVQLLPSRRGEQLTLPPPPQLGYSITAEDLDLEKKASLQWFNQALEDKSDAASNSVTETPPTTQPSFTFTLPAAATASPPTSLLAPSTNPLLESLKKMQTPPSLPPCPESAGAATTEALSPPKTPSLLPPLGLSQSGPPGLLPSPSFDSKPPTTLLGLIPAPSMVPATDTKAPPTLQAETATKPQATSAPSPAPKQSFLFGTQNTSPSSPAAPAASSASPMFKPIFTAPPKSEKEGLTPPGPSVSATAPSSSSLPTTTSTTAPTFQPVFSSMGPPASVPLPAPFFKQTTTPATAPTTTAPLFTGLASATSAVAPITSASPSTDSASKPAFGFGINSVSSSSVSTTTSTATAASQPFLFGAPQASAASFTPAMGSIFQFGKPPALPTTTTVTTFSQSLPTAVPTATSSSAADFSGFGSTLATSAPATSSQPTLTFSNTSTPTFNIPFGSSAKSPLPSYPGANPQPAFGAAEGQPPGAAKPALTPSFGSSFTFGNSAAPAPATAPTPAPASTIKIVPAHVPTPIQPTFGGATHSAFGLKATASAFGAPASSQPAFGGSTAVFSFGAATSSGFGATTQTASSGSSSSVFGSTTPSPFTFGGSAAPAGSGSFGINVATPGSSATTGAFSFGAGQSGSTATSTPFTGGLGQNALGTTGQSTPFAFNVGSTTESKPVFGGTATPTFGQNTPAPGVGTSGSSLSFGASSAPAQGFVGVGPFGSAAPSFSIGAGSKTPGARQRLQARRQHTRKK
Chain of UniProt O60927 (O60927 whole entry, looked up): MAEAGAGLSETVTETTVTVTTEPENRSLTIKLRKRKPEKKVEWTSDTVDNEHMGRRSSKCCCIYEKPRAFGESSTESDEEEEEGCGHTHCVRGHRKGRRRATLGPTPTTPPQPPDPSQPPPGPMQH
Chain of UniProt Q16816 (Q16816 whole entry, looked up): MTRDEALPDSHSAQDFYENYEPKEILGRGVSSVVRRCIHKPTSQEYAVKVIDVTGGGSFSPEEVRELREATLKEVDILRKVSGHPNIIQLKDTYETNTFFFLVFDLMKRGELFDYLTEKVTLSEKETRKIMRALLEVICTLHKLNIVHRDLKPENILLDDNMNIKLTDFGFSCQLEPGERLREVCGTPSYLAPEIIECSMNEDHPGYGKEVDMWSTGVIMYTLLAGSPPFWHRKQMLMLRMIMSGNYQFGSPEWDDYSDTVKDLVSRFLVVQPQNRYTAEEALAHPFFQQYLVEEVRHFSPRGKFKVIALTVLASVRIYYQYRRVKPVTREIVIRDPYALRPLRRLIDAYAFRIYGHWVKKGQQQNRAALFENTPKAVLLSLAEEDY
Chain of UniProt P53350 (P53350 whole entry, looked up): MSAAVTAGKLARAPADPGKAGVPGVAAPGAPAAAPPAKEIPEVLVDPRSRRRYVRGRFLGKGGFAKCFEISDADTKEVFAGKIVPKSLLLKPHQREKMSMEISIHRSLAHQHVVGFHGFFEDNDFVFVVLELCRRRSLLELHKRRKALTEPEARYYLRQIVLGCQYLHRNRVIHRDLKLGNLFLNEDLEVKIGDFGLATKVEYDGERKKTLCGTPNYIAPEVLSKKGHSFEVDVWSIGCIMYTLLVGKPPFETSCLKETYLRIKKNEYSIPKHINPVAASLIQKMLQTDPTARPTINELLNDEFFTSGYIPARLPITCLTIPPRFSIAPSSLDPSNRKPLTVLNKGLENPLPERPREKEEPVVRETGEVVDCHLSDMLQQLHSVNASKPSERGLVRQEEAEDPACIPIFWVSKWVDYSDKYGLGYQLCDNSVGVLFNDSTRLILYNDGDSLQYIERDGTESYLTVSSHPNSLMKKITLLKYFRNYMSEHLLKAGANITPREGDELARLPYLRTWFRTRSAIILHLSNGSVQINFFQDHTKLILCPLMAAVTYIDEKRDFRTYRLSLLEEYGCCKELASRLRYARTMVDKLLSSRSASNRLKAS
Chain of UniProt P28328 (P28328 whole entry, looked up): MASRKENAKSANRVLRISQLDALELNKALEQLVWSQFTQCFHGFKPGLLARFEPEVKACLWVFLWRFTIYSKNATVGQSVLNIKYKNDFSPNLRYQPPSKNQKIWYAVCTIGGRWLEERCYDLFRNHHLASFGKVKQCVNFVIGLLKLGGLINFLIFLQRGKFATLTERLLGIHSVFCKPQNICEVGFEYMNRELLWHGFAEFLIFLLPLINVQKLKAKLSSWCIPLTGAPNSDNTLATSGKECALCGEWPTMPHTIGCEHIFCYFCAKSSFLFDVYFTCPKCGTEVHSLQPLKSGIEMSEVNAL
Chain of UniProt Q9BSG0 (Q9BSG0 whole entry, looked up): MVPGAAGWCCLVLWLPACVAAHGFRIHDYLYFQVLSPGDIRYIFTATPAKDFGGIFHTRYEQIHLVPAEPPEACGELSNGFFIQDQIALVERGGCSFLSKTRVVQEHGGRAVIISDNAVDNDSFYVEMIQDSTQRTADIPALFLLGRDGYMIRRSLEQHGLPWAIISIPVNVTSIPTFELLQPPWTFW
Chain of UniProt O00329 (O00329 whole entry, looked up): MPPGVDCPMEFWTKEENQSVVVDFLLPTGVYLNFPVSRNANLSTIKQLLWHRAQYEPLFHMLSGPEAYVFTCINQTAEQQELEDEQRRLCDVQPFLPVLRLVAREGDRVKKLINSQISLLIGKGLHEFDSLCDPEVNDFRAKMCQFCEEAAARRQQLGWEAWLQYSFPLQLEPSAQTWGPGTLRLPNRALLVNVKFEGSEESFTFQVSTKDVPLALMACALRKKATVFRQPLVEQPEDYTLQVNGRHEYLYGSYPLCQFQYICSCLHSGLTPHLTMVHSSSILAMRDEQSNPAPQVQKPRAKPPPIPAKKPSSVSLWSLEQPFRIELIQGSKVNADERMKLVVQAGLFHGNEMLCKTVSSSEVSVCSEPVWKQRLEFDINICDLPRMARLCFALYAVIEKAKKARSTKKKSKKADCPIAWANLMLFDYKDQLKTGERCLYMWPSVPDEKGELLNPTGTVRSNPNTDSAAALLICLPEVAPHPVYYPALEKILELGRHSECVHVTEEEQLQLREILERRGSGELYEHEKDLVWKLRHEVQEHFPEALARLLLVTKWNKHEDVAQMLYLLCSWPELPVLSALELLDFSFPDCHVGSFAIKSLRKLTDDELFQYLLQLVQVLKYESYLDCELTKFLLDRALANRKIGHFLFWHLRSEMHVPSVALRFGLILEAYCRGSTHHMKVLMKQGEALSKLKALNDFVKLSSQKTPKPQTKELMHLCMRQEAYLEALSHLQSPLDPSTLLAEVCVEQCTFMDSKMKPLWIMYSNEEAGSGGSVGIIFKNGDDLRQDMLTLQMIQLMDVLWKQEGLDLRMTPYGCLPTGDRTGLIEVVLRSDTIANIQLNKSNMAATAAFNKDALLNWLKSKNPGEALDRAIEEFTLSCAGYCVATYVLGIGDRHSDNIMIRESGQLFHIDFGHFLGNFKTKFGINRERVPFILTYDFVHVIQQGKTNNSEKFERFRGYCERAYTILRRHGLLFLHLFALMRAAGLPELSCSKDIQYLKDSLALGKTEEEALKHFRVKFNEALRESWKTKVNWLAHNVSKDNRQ
Chain of UniProt Q15004 (Q15004 whole entry, looked up): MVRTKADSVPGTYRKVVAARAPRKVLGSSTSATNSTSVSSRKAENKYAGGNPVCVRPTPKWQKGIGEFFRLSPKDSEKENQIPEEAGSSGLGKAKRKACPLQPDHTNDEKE
Chain of UniProt O14668 (O14668 whole entry, looked up): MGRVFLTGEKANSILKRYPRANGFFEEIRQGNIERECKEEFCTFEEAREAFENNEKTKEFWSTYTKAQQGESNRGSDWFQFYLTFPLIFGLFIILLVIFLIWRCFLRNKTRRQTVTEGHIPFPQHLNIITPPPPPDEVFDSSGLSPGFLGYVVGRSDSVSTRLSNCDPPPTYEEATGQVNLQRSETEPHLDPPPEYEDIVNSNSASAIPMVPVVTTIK

Q: How did the log2 fold change turn out when PFN1 (UniProt I3L3D5) was run?
A: -0.107 (inactive)

Q: For PCBP2 (UniProt F8VRH0), which log2 fold change is on record?
A: -0.058 (inactive)

Q: How did the log2 fold change turn out when PEX2 (UniProt P28328) was run?
A: 0.024 (inactive)

Q: For PHGDH, A0A286YFE1, which log2 fold change is on record?
A: 0.083 (inactive)

Q: For PREP (UniProt H0Y5Y0), which log2 fold change is on record?
A: 0.079 (inactive)

Q: With PFN3 (UniProt P60673) as the target, how does the log2 fold change read?
A: 0.056 (inactive)

Q: Which log2 fold change does the source give for PRG4 (UniProt Q92954) here?
A: 0.054 (inactive)

Q: How did the log2 fold change turn out when POM121C (UniProt A8CG34) was run?
A: -0.101 (inactive)

Q: For PTK2 isoform 2 (UniProt Q05397), which log2 fold change is on record?
A: -0.387 (inactive)

Q: For PPP1R11 (UniProt O60927), which log2 fold change is on record?
A: 0.046 (inactive)

Q: How did the log2 fold change turn out when PHKG1 isoform 2 (UniProt Q16816) was run?
A: 0.033 (inactive)

Q: With PPME1 (UniProt Q9Y570) as the target, how does the log2 fold change read?
A: -0.012 (inactive)

Q: With PLK1 (UniProt P53350) as the target, how does the log2 fold change read?
A: -0.009 (inactive)

Q: How did the log2 fold change turn out when PIK3CD (UniProt O00329) was run?
A: -0.015 (inactive)

Q: How did the log2 fold change turn out when PRR4 (UniProt Q16378) was run?
A: -0.046 (inactive)

Q: PRADC1 (UniProt Q9BSG0) was tested. Which log2 fold change did it give?
A: 0.074 (inactive)

Q: How did the log2 fold change turn out when PIP5K1A (UniProt Q99755) was run?
A: 0.07 (inactive)

Q: With POLR2M (UniProt Q6EEV4) as the target, how does the log2 fold change read?
A: -0.074 (inactive)

Compound: CCn1c(C(=O)N(C2CC2)C2CC2)cc2c3c(ncn3C)c(Nc3cc(C)n(C)n3)nc21
Test: as above
In short: as §1

Q: How did the log2 fold change turn out when PFN1 (UniProt I3L3D5) was run?
A: -0.067 (inactive)

Q: PCBP2 (UniProt F8VRH0) was tested. Which log2 fold change did it give?
A: -0.138 (inactive)

Q: With PEX2 (UniProt P28328) as the target, how does the log2 fold change read?
A: 0.052 (inactive)

Q: With PLXND1 (UniProt Q9Y4D7) as the target, how does the log2 fold change read?
A: -0.214 (inactive)

Q: For PIM1 isoform 2 (UniProt P11309), which log2 fold change is on record?
A: 0.073 (inactive)

Q: For PPP2R5C isoform 2 (UniProt Q13362), which log2 fold change is on record?
A: -0.081 (inactive)

Q: Which log2 fold change does the source give for PRG4 (UniProt Q92954) here?
A: -0.03 (inactive)

Q: PPIC (UniProt P45877) was tested. Which log2 fold change did it give?
A: 0.078 (inactive)

Q: For NA (UniProt Q4G0T1), which log2 fold change is on record?
A: 0.032 (inactive)

Q: PNPLA4 (UniProt P41247) was tested. Which log2 fold change did it give?
A: -0.111 (inactive)

Q: With POM121C (UniProt A8CG34) as the target, how does the log2 fold change read?
A: 0.045 (inactive)

Q: PMS1 (UniProt P54277) was tested. Which log2 fold change did it give?
A: -0.028 (inactive)

Q: With PPP1R11 (UniProt O60927) as the target, how does the log2 fold change read?
A: -0.101 (inactive)

Q: PHKG1 isoform 2 (UniProt Q16816) was tested. Which log2 fold change did it give?
A: 0.054 (inactive)

Q: How did the log2 fold change turn out when PIK3CG (UniProt P48736) was run?
A: 0.006 (inactive)

Q: How did the log2 fold change turn out when PLK1 (UniProt P53350) was run?
A: 0.014 (inactive)

Q: With PIK3CD (UniProt O00329) as the target, how does the log2 fold change read?
A: 0.072 (inactive)

Q: PRRG1 (UniProt O14668) was tested. Which log2 fold change did it give?
A: 0.052 (inactive)

Q: PRR4 (UniProt Q16378) was tested. Which log2 fold change did it give?
A: -0.005 (inactive)

Q: For PRADC1 (UniProt Q9BSG0), which log2 fold change is on record?
A: -0.05 (inactive)

Q: For PIP5K1A (UniProt Q99755), which log2 fold change is on record?
A: -0.041 (inactive)

Q: PIAS2 (UniProt O75928) was tested. Which log2 fold change did it give?
A: 0.003 (inactive)

Q: Which log2 fold change does the source give for PYGO2 (UniProt Q9BRQ0) here?
A: 0 (inactive)

Q: With PCLAF (UniProt Q15004) as the target, how does the log2 fold change read?
A: -0.033 (inactive)

Q: With PCBP2 (UniProt F8W0G4) as the target, how does the log2 fold change read?
A: -0.066 (inactive)

Q: PRIMPOL (UniProt Q96LW4) was tested. Which log2 fold change did it give?
A: 0.011 (inactive)
